EPAC2 ant val – human EPAC2 antagonism, validation. Q8WZA2. AID 1645886. EPAC2 Rap1B BODIPY-GDP exchange, fluorescence. 1.7% of 16,000 active. Potency, µM (series often up to 112 µM), for the others: at the highest dose activity, negative = inhibition, most hits filed as inhibitors;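 also: 100% = activation by cAMP agonist control; nearly all actives have a fitted effect of over 40% in size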
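Fluorescent exchange read-out: 100 nM EPAC2 with 250 nM RAP1B–BODIPY-GDP and 50 uM GDP; BODIPY-GDP release lowers fluorescence. Read at 480/540 nm every 5 min for 30 min at room temperature; normalized to 6.5 mM cAMP.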
EPAC1 ag val – validation of human EPAC1 agonists | O95398 | EPAC1 Rap1b BODIPY-GDP exchange, fluorescence | Potency, µM, inactives show max response, positive = active, usual class: activators | 1% of 16,000 active | AID 1645883; also: nearly all actives have a fitted effect of over 70% in size
Target sequence (O95398 whole entry, looked up): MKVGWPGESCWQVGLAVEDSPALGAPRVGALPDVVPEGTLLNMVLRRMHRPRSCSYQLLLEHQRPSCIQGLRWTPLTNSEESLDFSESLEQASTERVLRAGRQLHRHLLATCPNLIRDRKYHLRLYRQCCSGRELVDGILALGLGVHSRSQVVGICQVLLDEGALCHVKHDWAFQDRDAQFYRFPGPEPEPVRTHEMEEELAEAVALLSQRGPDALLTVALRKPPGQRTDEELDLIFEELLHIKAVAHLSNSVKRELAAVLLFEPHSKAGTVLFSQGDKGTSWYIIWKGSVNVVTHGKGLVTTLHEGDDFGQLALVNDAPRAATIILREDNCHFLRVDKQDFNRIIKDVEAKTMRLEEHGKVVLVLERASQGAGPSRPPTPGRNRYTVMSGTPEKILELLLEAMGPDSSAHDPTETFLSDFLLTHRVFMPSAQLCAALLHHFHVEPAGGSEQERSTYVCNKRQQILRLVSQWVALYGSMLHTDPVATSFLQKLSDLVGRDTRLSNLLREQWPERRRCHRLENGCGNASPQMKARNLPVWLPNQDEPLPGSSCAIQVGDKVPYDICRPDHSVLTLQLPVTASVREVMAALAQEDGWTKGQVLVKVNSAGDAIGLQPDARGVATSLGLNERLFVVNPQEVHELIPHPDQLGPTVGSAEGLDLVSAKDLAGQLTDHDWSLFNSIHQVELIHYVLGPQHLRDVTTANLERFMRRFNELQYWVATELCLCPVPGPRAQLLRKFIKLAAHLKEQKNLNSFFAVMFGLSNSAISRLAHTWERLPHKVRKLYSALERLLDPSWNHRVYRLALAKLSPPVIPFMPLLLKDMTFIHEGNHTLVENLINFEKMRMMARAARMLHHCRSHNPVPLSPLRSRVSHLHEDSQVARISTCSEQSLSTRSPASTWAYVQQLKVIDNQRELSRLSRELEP
An asterisk follows results filed as active; i = inactive; ? = inconclusive; ! = a repeat was not active; [ ] = remark or other dose. Shown are actives, neighbours in structure and some others; about 3.1% of the full set was active somewhere. Calls follow the shape of the dose curve; as a rule, active = well fitted curve in the direction sought with a large enough effect; inconclusive = small, poorly fitted or top-dose-only effect, or another doubt; inactive = no such curve, though single readings can be large; an effect the other way counts as inactive or inconclusive. Unless noted, % is scaled to controls: 0 for no effect and ±100 for the full control effect; potency is read from the fitted curve at half-maximal effect.

SMILES	EPAC2 ant val	EPAC1 ag val
C[C@@H]1NC(=O)[C@@H](N)CNC(=O)[C@H](C2CCNC(N)=N2)NC(=O)/C(=C/NC(N)=O)NC(=O)[C@H](CNC(=O)C[C@@H](N)CCCN)NC1=O (stereo partly specified)	2%[56.6 µM]	0%
CN1[C@@H]2CCC[C@@H]1CC(NC(=O)c1nn(C)c3ccccc13)C2 (stereo partly specified)	21%	-10%
COC(=O)[C@]12CCC(C)(C)C[C@@H]1[C@@H]1C(=O)C=C3[C@@]4(C)C=C(C#N)C(=O)C(C)(C)[C@@H]4CC[C@@]3(C)[C@]1(C)CC2	?	15%
CCOC(=O)[C@H](CCc1ccccc1)N[C@@H](C)C(=O)N1[C@@H](C(=O)O)C[C@@H]2CCC[C@@H]21	i	45µM*
COc1ccc2c(c1)CCc1cnc(-n3ncc(C(=O)N4CCN(CCO)CC4)c3C3CC3)nc1-2	-7%	-7%
CCCCCCCCCCC/C=C\C(C)(C)/C=C\CCCC(=O)O	35µM*!	-58%
Cc1cccc(CN2Cc3cccc4c3[C@H](C=CC4)CC2=O)c1	32µM*	3%
CC1(C)C2CC[C@]3(C)[C@H](C(=O)C=C4[C@@H]5C[C@@](C)(C(=O)O)CC[C@]5(C)CC[C@]43C)[C@@]2(C)CC[C@@H]1O[C@H]1O[C@H](C(=O)O)[C@@H](O)[C@H](O)[C@H]1O[C@@H]1O[C@H](C(=O)O)[C@@H](O)[C@H](O)[C@H]1O (stereo partly specified)	?	4%
COc1ccc(CNc2ccnc(-c3ccc4c(c3)OCO4)n2)c(OC)c1	-24%	15%
N#CCCn1c(=O)c(-c2cccs2)nc2cnc(N3CCOCC3)nc21	29%	63µM*
CC(C)(C)CC(=O)OCC(=O)[C@@]12OC(C)(C)O[C@@H]1C[C@H]1[C@@H]3CCC4=CC(=O)C=C[C@]4(C)[C@@]3(F)[C@@H](O)C[C@@]12C	1%	18%
COc1cc(C(=O)NS(=O)(=O)c2ccccc2C)ccc1Cc1cn(C)c2ccc(NC(=O)OC3CCCC3)cc12	79µM*	4%
COc1ccc(C(=O)/C(Br)=C\C(=O)O)cc1	7%	-13%
O=C1OC2(c3ccc(O)cc3Oc3cc(O)ccc32)c2ccccc21	41%	?
CCCCCCCCCCCCCCCC[n+]1ccc(/C=C/c2c[nH]c3ccccc23)cc1	491%	?
COc1cccc2ccc(CN3CCC4(CC3)c3ccccc3[C@@H](NC(=O)c3ccccc3)[C@@H]4O)nc12	20%	-1%
COCC(=O)N1CCC2(CC1)CCN(C(=O)Nc1cccc(C#N)c1)CC2	-21%	126µM*
COC(=O)C1=C(C)NC(COC(N)=O)=C(C(=O)OC(C)C)C1c1cccc(Cl)c1Cl (stereo unspecified)	50µM*	?
CCCC(=O)O[C@]1(C(=O)COC(=O)CC)[C@@H](C)C[C@H]2[C@@H]3CCC4=CC(=O)C=C[C@]4(C)[C@@]3(F)[C@@H](O)C[C@@]21C	-5%	-35%
COc1ccc(CN2CCC3(CC2)c2ccccc2[C@@H](NC(=O)c2ccccc2OC)[C@@H]3O)cc1O	4%	-14%
CCN1CCCC1CNC(=O)c1cnn(-c2nccc(-c3cccs3)n2)c1C(C)C (stereo unspecified)	?	10%
O=c1c(-c2ccc(F)c(F)c2)nc2cncnc2n1Cc1ccccc1Cl	?	100µM*
Cc1oc(-c2ccccc2NC(=O)C2CCC2)nc1CNC(=O)c1ccccn1	-16%	6%
CNC(=O)[C@@H]1C[C@@H](NCc2cccc(Oc3ccccc3)c2)CN1C(C)C	-15%	-17%
CC(C)c1c(C(=O)N(C)Cc2cccc3ncccc23)cnn1-c1nccc(-c2ccccc2F)n1	-27%	14%
SMILES	EPAC2 ant val	EPAC1 ag val
CCC(C)[C@H]1COCCS(=O)(=O)N1Cc1ccc(Br)cc1 (stereo partly specified)	10µM*	-124%
Cc1ccccc1C(=O)N1CC/C(=N\OS(=O)(=O)O)c2ccc(Cl)cc21	9%	6%
COc1ccc2c(c1)[C@@]1(C)CCC[C@](C)(CO)C1CC2 (stereo partly specified)	45µM*	-14%
CC(=O)N[C@@H](CSC/C=C(\C)CCC=C(C)C)C(=O)O	-14%[11.4 µM]	-8%
CCN(CC)CCNC(=O)c1cnn(-c2nccc(-c3cc4ccccc4o3)n2)c1C	-7%	-5%
CCCc1nc(C(C)(C)O)c(C(=O)OCc2oc(=O)oc2C)n1Cc1ccc(-c2ccccc2-c2nn[nH]n2)cc1	-20%	-19%
COC(=O)C1=C(C)NC(C)=C(C(=O)OC)C1c1ccccc1[N+](=O)[O-]	?	-10%
COc1ccc(C(=O)NCC2Cc3cccc(-c4cncnc4)c3O2)c(OC)c1OC (stereo unspecified)	-18%	-7%
NC(N)=NCC1COC2(CCCCC2)O1 (stereo unspecified)	-4%[56.6 µM]	-16%
Cc1c(N)nc(C(CC(N)=O)NCC(N)C(N)=O)nc1C(=O)NC(C(=O)NC(C)C(O)C(C)C(=O)NC(C(=O)NCCc1nc(-c2nc(C(=O)NCCCN[C@@H](C)c3ccccc3)cs2)cs1)C(C)O)C(O[C@@H]1O[C@@H](CO)[C@@H](O)[C@H](O)[C@@H]1O[C@H]1O[C@H](CO)[C@@H](O)[C@H](OC(N)=O)[C@@H]1O)c1cnc[nH]1 (stereo partly specified)	-1%	8%
O=c1c(-c2cccs2)nc2cnc(N3CCOCC3)nc2n1Cc1cccs1	6%	10%
OCCN(CCO)c1nc(N2CCCCC2)c2nc(N(CCO)CCO)nc(N3CCCCC3)c2n1	?	35µM*!
CCCCCCCCCCCCCCCC[n+]1ccc(C)c2ccccc21	-48%	-84%
COc1ccc(C(=O)N2CCC3(CCN(Cc4cc(C(F)(F)F)cc(C(F)(F)F)c4)CC3)CC2)cc1	28µM*	-80%
N#CCCn1c(=O)c(-c2ccccc2)nc2cnc(Nc3ccccc3)nc21	-19%	23%
Cc1nn(C)c(Cl)c1CN1CCOc2ccc(CN3CCC(Oc4cccnc4)CC3)cc2C1	-6%	-22%
Nc1c(N=Nc2ccc(-c3ccc(N=Nc4cc(S(=O)(=O)O)c5ccccc5c4N)cc3)cc2)cc(S(=O)(=O)O)c2ccccc12	40µM*	-6%
CCOC(=O)C1=C(COCCN)NC(C)=C(C(=O)OC)C1c1ccccc1Cl (stereo unspecified)	-4%	1%
CC1(COc2ccc(CC3SC(=O)NC3=O)cc2)CCCCC1 (stereo unspecified)	50µM*!	-13%
Cc1ccc(C(=O)Nc2cnn(-c3ccc(C(=O)N(C)Cc4n[nH]c5c4CCCC5)cc3)c2)c(C)c1	-12%	21%
CO[C@H]1[C@H](NC(=O)c2cccs2)c2ccccc2C12CCN(Cc1cccn1-c1cccnc1)CC2	?	7%
COc1ccc(CNc2ccnc(-c3cccc(C#N)c3)n2)c(OC)c1	-51%	112µM*
O=c1c(O)c(-c2cccc(O)c2)oc2ccccc12	-16%	-10%
CCOC(=O)C(CCc1ccccc1)NC(C)C(=O)N1C(C(=O)O)CC2CCCC21 (stereo unspecified)	-10%	13%
C[C@@]12C(=O)OC(=O)[C@@]1(C)[C@@H]1CC[C@@H]2O1	56µM*	-12%
CCCCCCC/C=C\CCCCCCCCC(=O)O	28µM*	-26%
COc1ccc(S(=O)(=O)NCc2nc(N3CCCC3)c3cccc(C)c3n2)cc1OC	-19%	6%
Cc1noc(C)c1-c1nccc(N(C)Cc2ccco2)n1	-18%	-2%

Screens deposited in PubChem BioAssay by National Center for Advancing Translational Sciences (NCATS).
